The results in this text go back to the supplement of paper PMC10338343.

± gives the standard deviation.

For the first assay, the system named is MILI (PIWIL2) piRISC loaded with L1MC piRNA (26 nt). The assay can be described thus: pre-steady-state target cleavage rate (min^-1); guide: L1MC piRNA 5'p-UAACUAAAUACUAUGCAAGCUGUAGG; MIWI and MILI are mouse PIWI proteins and EfPiwi is from a freshwater sponge; tags in brackets are library labels; higher = faster piRNA-guided slicing of the target. The conditions noted are these: auxiliary factor: 500 nM mouse GTSF1. Summed up: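 The pre-steady-state cleavage rate was obtained by Cleave-'n-Seq with a burst-and-steady-state fit. A transcribed, DNA-blocked target RNA library (0.1 nM) was mixed with 1 nM active affinity-purified piRISC carrying one synthetic guide, with or without 500 nM GTSF1 partner protein, in HEPES–potassium acetate buffer at 33 °C for 0–8 or 0–960 min. Uncleaved targets were sequenced and normalised to depth and to weakly complementary targets, with three trials pooled and k3 capped at 0.0001 min^-1.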
As to UCCUGGAUGUCGAAGCAUAGUAUAAUGUUA, the “pre-steady-state target cleavage rate” value came out at 0.0052 ± 0.0029.

For UCCUGGAACAGCUACGAUAGUAUUUAGUAA, the “pre-steady-state target cleavage rate” value was 0.142 ± 0.02.

As for UCCUGGAUGUCCAUGCAUUGUAUUUAGUUA, the “pre-steady-state target cleavage rate” value turned out to be 0.0108 ± 0.0042. Same read-out and setting: the result for UCCUGGAACAGCUUGCAUAGUUUUAAGUUA reads 0.0465 ± 0.009; that for UCCUGGAUGUCGUUGCAUAGUAUUUAUUUA, 0.0344 ± 0.011.

As to UCCUGGAACUCCUUGCAUAGUAUUUACAAA, the “pre-steady-state target cleavage rate” value stood at 0.241 ± 0.061. The same measure, in the same setting: the result for UCCUGGAACAGCUUGGAUAGAAUUUAGUUA reads 0.0521 ± 0.013; that for UCCUGGAACAGCUUGCAUAGUAUAAAGUAA, 0.249 ± 0.063; that for UCCUGCUACAGCAACCAUAGUAUUUAGAAA, 0.102 ± 0.03.

Regarding UCCUGGAACAGCUUGCUAUGUAUUUAGUAA, the “pre-steady-state target cleavage rate” value is 0.0125 ± 0.0054. Still for that read-out and setting: the result for UCCUGGAUGUCGAUGCAUAGUAUUUCAGUUA reads 0.108 ± 0.025; that for UCCUGGAACAGCUUGCUUAGUAUUUUCAAA, 0.0287 ± 0.011. Same read-out and setting: the figure for UCCUGGAUGUGCUUGCUUAGUAUUAAGUUA is 0.0615 ± 0.017.

Staying with this assay, now noted: auxiliary factor: none (no GTSF1).
On to UCCUGGAUCAGCUACCAUAGUAUUUACAAA, for which the “pre-steady-state target cleavage rate” value is under 0.0001.

Regarding UCCUGGAUGUCGAUCCAUAGAAUUUAGUUA, the “pre-steady-state target cleavage rate” value was under 0.0001. Take UCCUGGAUGUCGAACGAUAGUAUGUUAGUUA: the “pre-steady-state target cleavage rate” value is under 0.0001.
